According to PubChem BioAssay (NCI):
Compounds without any hit were thinned out: in the full panel of roughly 79,000, 15% have a hit. Values without a mark were called inactive. Calls of active or inactive are those of the source. Rule as the data show it: active = growth inhibition above about 70%; inactive = the rest.

Legend:
[1] = NCI Yeast Anticancer Drug Screen. Data for the rad52 strain (AID 147);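 also: 0% = growth of vehicle-treated control cultures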; details: S. cerevisiae rad52 mutant growth inhibition, active compounds read high
In short: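 Vehicle-treated cultures served as the reference for growth inhibition of compound-exposed yeast bearing a DNA repair mutation.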

[2] = NCI Yeast Anticancer Drug Screen. Data for the wt1 strain (AID 149);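 also: 0% = growth of vehicle-treated wt1 cultures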; details: S. cerevisiae wt1 strain (SPY 50644) growth inhibition, active compounds read high
In short: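 Measured: growth of wt1 yeast under compound versus vehicle treatment, reported as inhibition.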

[3] = NCI Yeast Anticancer Drug Screen. Data for the rad50EPP+ strain (AID 151);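 also: 0% = growth of vehicle-treated control cultures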; details: S. cerevisiae rad50 mutant strain, active compounds read high
In short: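 In this screen, rad50EPP+ yeast were exposed to compounds. Growth inhibition was scored against vehicle-treated controls.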

[4] = NCI Yeast Anticancer Drug Screen. Data for the rad50 strain (AID 155);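 also: 0% = growth of vehicle-only cultures of the same strain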; details: S. cerevisiae rad50 strain growth inhibition, active compounds read high
In short: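 Growth of the mutant yeast was measured after compound exposure and referenced to vehicle-treated cultures.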

[5] = NCI Yeast Anticancer Drug Screen. Data for the mec2-1 strain (AID 157); details: S. cerevisiae mec2-1 strain, active compounds read high
In short: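 Vehicle-treated cultures served as reference for growth inhibition of compound-exposed mec2-1 yeast.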

[6] = NCI Yeast Anticancer Drug Screen. Data for the rad14 strain (AID 159);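 also: 0% = growth of vehicle-treated control cultures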; details: S. cerevisiae rad14 strain growth inhibition, active compounds read high
In short: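 Here, inhibition of yeast growth was measured after compound exposure, using a strain with a genetic defect in DNA damage repair and vehicle-treated cultures as the reference.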

[7] = NCI Yeast Anticancer Drug Screen. Data for the sgs1 mgt1 strain (AID 161);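 also: 0% = growth of cultures given vehicle only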; details: S. cerevisiae sgs1 mgt1 strain, active compounds read high
In short: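 Mutant yeast exposed to compound; growth scored against vehicle-only wells.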

[8] = at 5.0 µM (retest, dose inferred, filed as 0.5)
[9] = at 50.0 µM (retest, dose inferred, filed as 5.0)

With COc1cc2c(cc1[N+](=O)[O-])C(=O)C(Br)(Br)CCC2 the growth inhibition ([1]; at 1.2 µM) was 39%, the growth inhibition ([1]; at 3.7 µM) was 63% and the growth inhibition ([1]; at 11.0 µM) was 98% (active). For the same compound, the growth inhibition ([1]; at 33.0 µM) was 99% (active), the growth inhibition ([1]; at 100.0 µM) was 94% (active) and the growth inhibition ([2]; at 1.2 µM) was 38%. For the same compound, the growth inhibition ([2]; at 3.7 µM) was 50%, the growth inhibition ([2]; at 11.0 µM) was 91% (active) and the growth inhibition ([2]; at 33.0 µM) was 99% (active). The growth inhibition ([2]; at 100.0 µM) was 98% (active), the growth inhibition ([3]; at 1.2 µM) was 40% and the growth inhibition ([3]; at 3.7 µM) was 73% (active). For the same compound, the growth inhibition ([3]; at 11.0 µM) was 99% (active), the growth inhibition ([3]; at 33.0 µM) was 100% (active) and the growth inhibition ([3]; at 100.0 µM) was 96% (active). For the same compound, the growth inhibition ([4]; at 1.2 µM) was 42%, the growth inhibition ([4]; at 3.7 µM) was 50% and the growth inhibition [4, 8] was 8%. For the same compound, the growth inhibition ([4]; at 11.0 µM) was 97% (active), the growth inhibition ([4]; at 33.0 µM) was 99% (active) and the growth inhibition [4, 9] was 98% (active). For the same compound, the growth inhibition ([4]; at 50.0 µM) was 91.2% (active), the growth inhibition ([4]; at 100.0 µM) was 95% (active) and the growth inhibition ([5]; at 1.2 µM) was 35%. The growth inhibition ([5]; at 3.7 µM) was 41%, the growth inhibition [5, 8] was 31% and the growth inhibition ([5]; at 11.0 µM) was 99% (active). The growth inhibition ([5]; at 33.0 µM) was 100% (active), the growth inhibition [5, 9] was 100% (active) and the growth inhibition ([5]; at 50.0 µM) was 93.5% (active). The growth inhibition ([5]; at 100.0 µM) was 96% (active), the growth inhibition ([6]; at 1.2 µM) was 33% and the growth inhibition ([6]; at 3.7 µM) was 44%. The growth inhibition ([6]; at 11.0 µM) was 99% (active), the growth inhibition ([6]; at 33.0 µM) was 100% (active) and the growth inhibition ([6]; at 100.0 µM) was 96% (active). The growth inhibition [7, 8] was 49%, the growth inhibition [7, 9] was 100% (active) and the growth inhibition ([7]; at 50.0 µM) was 90% (active).
